Assay outcomes from PubChem BioAssay.
Most compounds without a hit are left out; they make up all but 1.4% or so of the library.
EPAC1 agonist – agonists of human EPAC1; Potency, µM (highest dose often 154 µM), for the others: at the highest dose activation, usual class: activators; AID 720707; EPAC1 agonist qHTS, biochemical assay; response scale: 100% = response to 6.5 mM cAMP; O95398; actives 0.073% (n = 360,000); further: nearly all actives have a fitted effect of over 60% in size
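Fluorescent GDP-exchange assay: 100 nM EPAC1 with 250 nM Rap1B preloaded with BODIPY-GDP and 50 uM GDP; compounds tested as concentration series, 5 min at room temperature, then read every 5 min for 30 min (ex 480/em 540 nm); normalized to 6.5 mM cAMP.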
EPAC2 antag – EPAC2 (human) antagonism; Q8WZA2; EPAC2 GEF exchange of Rap1B-BODIPY-GDP, fluorescence; Potency, µM (series often up to 114 µM), for inactives: at the highest dose activity, negative = inhibition, most hits filed as inhibitors; actives 0.18% (n = 360,000); AID 720708; further: on the % scale 0 is the no-effect control and ±100 the full control effect; nearly all actives have a fitted effect of over 45% in size
EPAC1 antagonist – antagonists of human EPAC1 | O95398 | EPAC1 GEF assay, Rap1b-BODIPY-GDP exchange fluorescence | Potency, µM (top dose mostly 115 µM), for the others: at the highest dose activity change, negative = inhibition, most hits filed as inhibitors | actives 0.14% (n = 360,000) | AID 720709;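 further: plate controls were vehicle for no effect and positive control for full effect; nearly all actives have a fitted effect of over 50% in size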
USP1 inh – blocks the human USP1/UAF1 deubiquitinase complex; AID 743255; actives 0.23% (n = 390,000); recombinant USP1/UAF1, Ub-Rhodamine cleavage fluorescence; O94782; Potency, µM (highest dose often 57.1 µM), inactives show at the top dose activity change, negative = inhibition, actives largely listed as inhibitors; further: on the % scale 0 is the no-effect control and ±100 the full control effect; nearly all actives have a fitted effect of over 60% in size
Target sequence (O94782 whole entry, looked up): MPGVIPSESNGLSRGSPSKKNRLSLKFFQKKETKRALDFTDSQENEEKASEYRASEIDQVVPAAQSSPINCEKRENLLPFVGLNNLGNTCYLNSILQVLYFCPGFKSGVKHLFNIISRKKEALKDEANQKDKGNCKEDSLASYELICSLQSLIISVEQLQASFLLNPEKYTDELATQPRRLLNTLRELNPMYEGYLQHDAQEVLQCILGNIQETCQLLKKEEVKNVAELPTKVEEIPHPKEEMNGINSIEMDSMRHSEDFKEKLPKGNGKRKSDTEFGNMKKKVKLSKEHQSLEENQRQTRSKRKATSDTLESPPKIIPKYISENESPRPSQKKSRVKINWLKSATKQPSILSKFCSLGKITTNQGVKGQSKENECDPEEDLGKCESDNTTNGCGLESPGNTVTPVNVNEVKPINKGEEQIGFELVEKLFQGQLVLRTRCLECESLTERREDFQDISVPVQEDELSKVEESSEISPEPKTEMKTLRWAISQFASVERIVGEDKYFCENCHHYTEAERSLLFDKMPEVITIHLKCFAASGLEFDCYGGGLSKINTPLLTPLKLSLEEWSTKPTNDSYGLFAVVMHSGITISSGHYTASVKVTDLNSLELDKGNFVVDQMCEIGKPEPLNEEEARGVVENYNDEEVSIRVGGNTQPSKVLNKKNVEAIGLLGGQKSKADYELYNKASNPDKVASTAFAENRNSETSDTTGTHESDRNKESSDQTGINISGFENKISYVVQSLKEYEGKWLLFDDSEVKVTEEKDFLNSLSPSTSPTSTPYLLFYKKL
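Step one: compound is pinned into 1nM USP1/UAF1 in HEPES pH 7.8 buffer with TCEP. Step two: 15 min room-temperature incubation. Step three: Ub-Rho (150nM final) starts cleavage, tracked by fluorescence over six one-minute reads.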
BRCA1 expr act – BRCA1 expression activation; actives 1.1% (n = 380,000); MCF7-BRCA1-FFLuc reporter, luminescence, 48 h; response scale: scaled: vehicle 0%, 10 µM genistein 100%; Potency, µM (doses to about 46.1 µM), for the others: at the highest dose activation, hits mostly activators; further: nearly all actives have a fitted effect of over 80% in size
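Activators of BRCA1 expression were detected as increased firefly luciferase luminescence in engineered MCF7 cells after 48 h compound incubation. Signals were scaled to genistein 10 microM as full activation.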
EPAC2 agonist – activates human EPAC2 exchange factor; Q8WZA2; EPAC2 activation, biochemical qHTS; response scale: 100% = 6.5 mM cAMP response; Potency, µM (top dose mostly 154 µM), inactives show at the highest dose activation, usual class: activators; actives 0.079% (n = 360,000); AID 720711; further: nearly all actives have a fitted effect of over 50% in size
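Fluorescence exchange assay: 100 nM EPAC2 with 250 nM RAP1B-BODIPY-GDP and 50 uM GDP; compounds tested as a concentration-titration series (qHTS). Loss of Rap1-bound BODIPY-GDP fluorescence read at 480/540 nm; data normalized to 6.5 mM cAMP.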
* hit, by the source's call; i = inactive; ? = inconclusive; · = not tested or not shown; [ ] = remark or other dose. The call rests on the fitted dose curve; in most records, active means well fitted curve in the direction sought with a large enough effect; inconclusive means small, poorly fitted or top-dose-only effect, or another doubt; inactive means no such curve, though single readings can be large; an effect the other way counts as inactive or inconclusive. Potency means the concentration at half of the fitted maximal effect.

SMILES	EPAC1 agonist	EPAC2 antag	EPAC1 antagonist	USP1 inh	BRCA1 expr act	EPAC2 agonist
COc1ccc(NC(=O)CN(C)C(=O)CNC(=O)c2sc3ccccc3c2Cl)cc1	0.8%	5.2%	5.2%	-0.4%	7.94µM*	1.3%
COc1cc(/C=C/C(=O)c2ccc3c(c2)OCCO3)cc(Br)c1OCC(=O)N(C)C	15.0%	-2.5%	79.4µM*	-13.9%	-98.4%	4.2%
O=C(CSc1ccccc1)NC1CCCCCC1	3.3%	-5.8%	10.9%	-26.2%	?	5.5%
CCOC(=O)/C(C#N)=C\C=C1C=CN(C)C=C1	25.6%	0.9%	-10.0%	?	3.98µM*	26.6%
COc1ccc(NC(=O)NC(=O)c2ccccc2)cc1	0.3%	6.5%	-2.0%	1.4%	1.12µM*	3.4%
Cc1ccc(C(=O)NC(=S)N(C)C2CCCCC2)cc1	1.0%	-2.6%	-8.8%	-22.9%	8.91µM*	6.0%
Cc1ccc(S(=O)(=O)c2cn(Cc3ccccc3F)c3cc4c(cc3c2=O)OCO4)cc1	·	·	·	-4.2%	·	·
Cc1cc(C)c(S(=O)(=O)/N=C2/C=C(Sc3ncn[nH]3)C(=O)c3ccccc32)cc1C	11.1%	?	44.7µM*	1.26µM*	-91.0%	16.3%
NC(=O)c1cc[n+](CC2=C(C(=O)O)N3C(=O)[C@@H](NC(=O)C(c4ccccc4)S(=O)(=O)[O-])[C@H]3SC2)cc1 (stereo not given in full)	9.6%	54.6%	14.8%	35.5µM*	-15.8%	0.5%
COc1cc2c(NC3CCN(C)CC3)nc(N3CCCN(C)CC3)nc2cc1OCCCCCN(C)C	·	·	·	·	-24.5%	·
COc1cccc(C=C2Cc3ccccc3C2=O)c1	7.7%	-23.2%	-7.3%	·	24.9%	11.5%
Cc1ccc2c(C)c(C(=O)N3CCC(O)(c4ccccc4)CC3)oc2c1C	7.2%	-6.0%	-14.1%	-17.3%	-22.1%	8.9%
CC(C)(Sc1ccc(CCN(CCCCC2CCCCC2)C(=O)NC2CCCCC2)cc1)C(=O)O	-21.3%	56.2µM*	-10.8%	?	-21.9%	-12.8%
O=C(c1ccco1)N1CCN(Cc2ccccc2Br)CC1	15.1%	2.7%	-4.0%	-8.1%	15.8µM*	11.4%
CN(CCc1ccccn1)C(=O)CCc1nnc(CCCc2ccccc2)o1	9.7%	3.2%	-16.6%	-11.4%	12.6µM*	5.8%
COC(=O)c1ccccc1-c1c2ccc(=N)cc-2oc2cc(N)ccc12	-9.3%	?	31.6µM*	-101.2%	-80.9%	0.0%
Cc1ccccc1-c1csc(N)n1	1.6%	0.8%	-19.0%	-27.0%	71.0%	6.2%
CC1CCCC(C)N1C(=O)c1cc(-c2cccs2)on1 (stereo not given)	7.9%	-1.2%	-13.5%	-9.4%	15.8µM*	13.9%
[O-][N+](=NC1C=Cc2ccccc21)C1C=Cc2ccccc21 (stereo not given)	·	·	·	·	-8.4%	·
COC(=O)c1ccc(NC(=O)c2nc(SCc3ccccc3F)ncc2Cl)cc1	·	·	·	·	1.6%	·
CCc1cc2c(=O)n(-c3ccccc3)cnc2s1	-16.1%	-2.3%	-1.2%	-14.3%	17.8µM*	-3.9%
Cc1ccc(N=C2NC(=O)/C(=C/c3cccn3C)S2)cc1	-1.0%	3.9%	6.2%	-16.5%	3.55µM*	6.4%
N/C(=N\OC(=O)CCC1CCCC1)c1ccccn1	4.6%	26.3%	-11.5%	-16.1%	7.08µM*	-15.2%
O=C(NCCc1c[nH]c2ccccc12)C(=O)Nc1ccccc1	-13.1%	5.8%	-13.7%	-9.7%	11.2µM*	1.8%
CCOC(=O)/C(C#N)=C\c1ccc(CC)s1	-1.7%	-2.9%	4.3%	0.1%	25.3%	9.0%
SMILES	EPAC1 agonist	EPAC2 antag	EPAC1 antagonist	USP1 inh	BRCA1 expr act	EPAC2 agonist
CC1CCCCN1N=Nc1nc2c([nH]1)c(=O)n(C)c(=O)n2C (stereo not given)	10.5%	-3.6%	-24.7%	?	-41.2%	6.7%
Cc1ccc(S(=O)(=O)N(CC(=O)Nc2ccc(Cl)cc2)C(=O)N2CCN(C)CC2)cc1	0.3%	1.9%	18.1%	-16.7%	23.4%	4.5%
N#Cc1ccc(/C=C2\C=Cc3ccccc32)cc1	·	·	·	·	78.5%	·
CCN(CC)C(=O)CSc1nnc(-c2cccs2)n1Cc1ccco1	-0.3%	11.2%	8.0%	-4.8%	-11.9%	10µM*
C=CCNC(=S)NNC(=O)COc1ccc2cc(Br)ccc2c1	15.5%	2.4%	-38.0%	-4.3%	10µM*	-1.3%
Cc1ccc2nc3sc(C(=O)NCc4ccco4)c(N)c3cc2c1	100µM*	-8.2%[57.1 µM]	104.8%	366.7%	?	-8.4%
CCCN1C(=O)c2ccccc2NC1c1ccc(OC)c(COc2cccc(OC)c2)c1 (stereo not given)	·	·	·	·	-18.3%	·
CN(C)S(=O)(=O)c1ccc(C(=O)NCCOc2ccc(F)cc2)cc1	-0.7%	7.8%	6.1%	-10.1%	11.2µM*	4.7%
CNc1ccc2c3c(cccc13)C(=O)N(C)C2=O	100µM*	i	-23.4%	320.9%	55.8%	?
COc1ccc(N2C(=O)c3ccccc3NC2c2ccc(OC)c(CSc3ccccn3)c2)cc1 (stereo not given)	-0.7%	-4.4%	4.3%	-10.9%	66.6%	-3.7%
CC(OC(=O)c1ccccc1OCC(=O)Nc1ccc(Br)cc1)C(=O)NC1CCCC1 (stereo not given)	·	·	·	·	14.6%	·
Cc1nc(NC(=O)c2cccnc2Cl)sc1C	3.4%	0.2%	-3.2%	-25.5%	3.16µM*	5.8%
Nc1nnnn1/N=C\c1ccc(Cl)c([N+](=O)[O-])c1	0.7%	-4.0%	0.0%	1.0%	1.1%	7.5%
Cc1ccc(C(=O)NCc2ccc3c(c2)CCO3)cc1C	1.5%	-4.1%	11.5%	-27.1%	-1.5%	7.0%
O=C1c2ccccc2C(=O)c2c1cccc2-n1nnc2ccccc21	3.8%	-0.7%	2.6%	-14.3%	-1.4%	7.5%
COc1ccc(C(O)(CCC(C)C)C(CN2CCOCC2)c2ccccc2)cc1 (stereo not given)	5.3%	-19.5%	-19.1%	?	-28.9%	18.2%
O=c1[nH]c2ccccc2nc1Cc1ccccc1	11.5%	-0.4%	-23.5%	-26.0%	22.6%	1.0%
O=[N+]([O-])c1cc(/C=N/N2CCN(c3ccccc3)CC2)ccc1Cl	-7.4%	2.3%	6.0%	-25.9%	20.9%	-1.6%
COc1ccccc1/C=C/C(=O)NCCc1ccccn1	4.8%	16.3%	29.2%	-17.1%	3.16µM*	-3.3%
Cc1ccc(Cl)c2sc(N3CCN(C(=O)c4ccco4)CC3)nc12	100µM*	-2.4%	-8.4%	-25.0%	-32.0%	-0.3%
Cc1nc(/C(N)=N/OC(=O)c2cccc(Cl)c2)c(C(F)(F)F)o1	1.0%	-13.9%	11.1%	-29.3%	-22.4%	2.3%
